# Where “and” joins values, the source holds several entries; their conditions need not be identical. Equal entries are not always repeated. Results filed as inconclusive are left out. Where a call stands in place of a potency, no number is given. The source holds several records for some structures; these can differ, active in one and inactive in another. Values without a mark were called inactive. Calls of active or inactive are those of the source. The call rests on the fitted dose curve; in most records, active means well fitted curve in the direction sought with a large enough effect; inconclusive means small, poorly fitted or top-dose-only effect, or another doubt; inactive means no such curve, though single readings can be large; an effect the other way counts as inactive or inconclusive.
# Columns and labels:
# HEK293 = assay: Cytotoxic Profiling of Annotated Libraries Using Quantitative High-Throughput Screening (AID 1296008); conditions: Five cell lines viability, CellTiter-Glo ATP luminescence, 48-72 h; max response: hits give low values; further: nearly all actives have a fitted effect of over 60% in size
# Outline: (§1)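 Compounds were pin-transferred onto cells and incubated 48 or 72 hr at 37 degree Celsius, 95% humidity. CellTiter-Glo was added, plates sat 10 min at room temperature, then ATP-coupled luminescence was imaged as the viability read-out.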
# HaCat [1] = assay: as above; conditions: Five cell lines viability, CellTiter-Glo ATP luminescence, 48-72 h; max response: hits give low values
# Outline: as §1
# KB-3-1 = assay: as above; conditions: Five cell lines viability, CellTiter-Glo ATP luminescence, 48-72 h; max response: hits give low values
# Outline: as §1
# NIH3T3 [2] = assay: as above; conditions: Five cell lines viability, CellTiter-Glo ATP luminescence, 48-72 h; max response: hits give low values
# Outline: as §1
# HACAT [3] = assay: qHTS assay to identify novel small-molecules to repurpose for Merkel cell carcinoma treatment (AID 1296009); conditions: MCC and control cell lines, CellTiter-Glo viability, 72 h; at 44.8 µM (top of the series) unless noted; further: nearly all actives have a fitted effect of over 60% in size
# Outline: (§2)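 Cells exposed to NPC (8-point) and MIPE (11-point) compound dilutions for 72 hr at 37 degree celsius; viability read by CellTiter-Glo luminescence, normalized to no-cell and DMSO in-plate controls.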
# MCC-13 = assay: as above; conditions: MCC and control cell lines, CellTiter-Glo viability, 72 h; series mostly up to 46 µM
# Outline: as §2
# MCC-26 = assay: as above; conditions: MCC and control cell lines, CellTiter-Glo viability, 72 h; series mostly up to 46 µM
# Outline: as §2
# MKL-1 = assay: as above; conditions: MCC and control cell lines, CellTiter-Glo viability, 72 h; series mostly up to 46 µM
# Outline: as §2
# MKL-2 = assay: as above; conditions: MCC and control cell lines, CellTiter-Glo viability, 72 h; series mostly up to 46 µM
# Outline: as §2
# NIH3T3 [4] = assay: as above; conditions: MCC and control cell lines, CellTiter-Glo viability, 72 h; at 44.8 µM (top of the series) unless noted
# Outline: as §2
# UISO = assay: as above; conditions: MCC and control cell lines, CellTiter-Glo viability, 72 h; series mostly up to 46 µM
# Outline: as §2
# WaGa = assay: as above; conditions: MCC and control cell lines, CellTiter-Glo viability, 72 h; series mostly up to 46 µM
# Outline: as §2
# C33A = assay: Primary qHTS to identify gynecologic anti-cancer compounds using libraries of approved drugs and bioactive compounds (AID 1345084); conditions: Gynecologic cancer cell panel viability, ATPlite luminescence, 48 h; series mostly up to 57.5 µM; further: nearly all actives have a fitted effect of over 55% in size
# Outline: (§3)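 Measured: luminescence after ATPlite addition (15 min, RT). Exposure: 48 h, 37 C, 5% CO2.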
# CAOV3 = assay: as above; conditions: Gynecologic cancer cell panel viability, ATPlite luminescence, 48 h; series mostly up to 57.5 µM
# Outline: as §3
# CASKI = assay: as above; conditions: Gynecologic cancer cell panel viability, ATPlite luminescence, 48 h; series mostly up to 57.5 µM
# Outline: as §3
# Es-2 = assay: as above; conditions: Gynecologic cancer cell panel viability, ATPlite luminescence, 48 h; series mostly up to 57.5 µM
# Outline: as §3
# HeLa = assay: as above; conditions: Gynecologic cancer cell panel viability, ATPlite luminescence, 48 h; series mostly up to 57.5 µM
# Outline: as §3
# Hek293T [5] = assay: as above; conditions: Gynecologic cancer cell panel viability, ATPlite luminescence, 48 h, control line for the selectivity index; series mostly up to 57.5 µM
# Outline: as §3
# JEG-3 = assay: as above; conditions: Gynecologic cancer cell panel viability, ATPlite luminescence, 48 h; series mostly up to 57.5 µM
# Outline: as §3
# HEK293T [6] = assay: qHTS assay to identify novel small-molecules to repurpose for Merkel cell carcinoma treatment (AID 1296009); conditions: MCC and control cell lines, CellTiter-Glo viability, 72 h; at 44.8 µM (top of the series); further: nearly all actives have a fitted effect of over 60% in size
# Outline: as §2
# Potency means the concentration at half of the fitted maximal effect.
structure (smiles),measurement,setting,value
Cn1c(N2CCCCS2(=O)=O)nc(C(=O)NCc2ccc(F)cc2)c(O)c1=O,max response,HEK293,-2.82% and 1.1%
same,outcome,HaCat [1],inactive
same,max response,KB-3-1,0.163% and -14.6%
same,max response,NIH3T3 [2],-0.0051%
same,outcome,NIH3T3 [2],inactive
same,outcome,HACAT [3],inactive
same,Potency,MCC-13,inactive
same,Potency,MCC-26,inactive
same,Potency,MKL-1,inactive
same,Potency,MKL-2,inactive
same,outcome,NIH3T3 [4],inactive
same,Potency,UISO,inactive
same,Potency,WaGa,inactive
same,Potency,C33A,inactive
same,Potency,CAOV3,inactive
same,Potency,CASKI,inactive
same,Potency,Es-2,inactive
same,Potency,HeLa,inactive
same,Potency,Hek293T [5],inactive
same,Potency,JEG-3,inactive
COC(=O)[C@@H]1[C@H]2C[C@H]3c4[nH]c5ccccc5c4CCN3C[C@@H]2CC[C@@H]1O,max response,HEK293,-10.9% and -9.65%
same,max response,HaCat [1],0.769%
same,outcome,HaCat [1],inactive
same,max response,KB-3-1,-4.37% and 9.99%
same,max response,NIH3T3 [2],-5.76%
same,outcome,NIH3T3 [2],inactive
same,outcome,HACAT [3],inactive
same,Potency,MCC-13,inactive
same,Potency,MCC-26,inactive
same,Potency,MKL-1,inactive
same,Potency,MKL-2,inactive
same,outcome,NIH3T3 [4],inactive
same,Potency,UISO,inactive
same,Potency,WaGa,inactive
same,Potency,C33A,inactive
same,Potency,CAOV3,inactive
same,Potency,CASKI,inactive
same,Potency,Es-2,inactive
same,Potency,HeLa,inactive
same,Potency,Hek293T [5],inactive
same,Potency,JEG-3,inactive
O=C(NC1CCOCC1)c1ccc(-c2cc(-c3cn[nH]c3-c3ccccn3)ccn2)cc1,max response,HEK293,-15.5%
same,max response,HaCat [1],2.12%
same,outcome,HaCat [1],inactive
same,max response,KB-3-1,-6.4% and 1.2%
same,outcome,HACAT [3],inactive
same,Potency,MCC-13,inactive
same,Potency,MCC-26,inactive
same,Potency,MKL-1,inactive
same,Potency,MKL-2,inactive
same,Potency,UISO,inactive
same,Potency,WaGa,inactive
same,Potency,C33A,inactive
same,Potency,CASKI,inactive
same,Potency,Es-2,inactive
same,Potency,HeLa,inactive
same,Potency,Hek293T [5],inactive
same,Potency,JEG-3,inactive
COc1ncc(-c2ccc3nccc(-c4ccnnc4)c3c2)cc1NS(=O)(=O)c1ccc(F)cc1F,Potency,HEK293,20.6 nM (active)
same,max response,HEK293,-126%
same,Potency,HaCat [1],0.0065 µM (active)
same,max response,HaCat [1],-157%
same,Potency,KB-3-1,590 nM (active) and 103 nM (active)
same,Potency,MCC-13,833 nM (active)
same,Potency,MCC-26,372 nM (active)
same,Potency,MKL-1,1.48 µM (active)
same,Potency,MKL-2,105 nM (active)
same,Potency,UISO,23.5 nM (active)
same,Potency,WaGa,526 nM (active)
same,Potency,HeLa,631 nM (active)
same,Potency,Hek293T [5],100 nM (active)
same,Potency,JEG-3,25.1 µM (active)
COc1ccc2c(Oc3ccc(NC(=O)c4c(C)n(CC(C)(C)O)n(-c5ccccc5)c4=O)nc3)ccnc2c1,max response,HEK293,3.25%
same,Potency,HaCat [1],11.6 µM (active)
same,max response,HaCat [1],-3.13%
same,max response,KB-3-1,3.31%
same,Potency,NIH3T3 [2],3.66 µM (active)
same,Potency,MCC-13,inactive
same,Potency,MCC-26,inactive
same,Potency,MKL-1,inactive
same,Potency,MKL-2,inactive
same,Potency,UISO,inactive
same,Potency,WaGa,inactive
same,Potency,C33A,inactive
same,Potency,CASKI,inactive
same,Potency,Es-2,inactive
same,Potency,HeLa,inactive
same,Potency,Hek293T [5],inactive
same,Potency,JEG-3,inactive
O=C(O)CCc1nc(-c2ccccc2)c(-c2ccccc2)o1,max response,HEK293,-15.1% and -1.16%
same,max response,HaCat [1],-18.5%
same,outcome,HaCat [1],inactive
same,max response,KB-3-1,-6.48%
same,outcome,KB-3-1,inactive
same,outcome,HACAT [3],inactive
same,Potency,MCC-13,inactive
same,Potency,MCC-26,inactive
same,Potency,MKL-1,inactive
same,outcome,NIH3T3 [4],inactive
same,Potency,UISO,inactive
same,Potency,WaGa,inactive
same,Potency,C33A,inactive
same,Potency,CAOV3,inactive
same,Potency,CASKI,inactive
same,Potency,Es-2,inactive
same,Potency,HeLa,inactive
same,Potency,Hek293T [5],inactive
same,Potency,JEG-3,inactive
CCN1CCC[C@H]1CNC(=O)c1cc(S(N)(=O)=O)ccc1OC,outcome,HEK293,inactive
same,max response,HaCat [1],-3.98%
same,outcome,HaCat [1],inactive
same,max response,KB-3-1,-2.45%
same,outcome,KB-3-1,inactive
same,max response,NIH3T3 [2],0.0033% and 0.419%
same,outcome,HACAT [3],inactive
same,outcome,HEK293T [6],inactive
same,Potency,MCC-13,inactive
same,Potency,MCC-26,inactive
same,Potency,MKL-1,inactive
same,Potency,MKL-2,inactive
same,Potency,UISO,inactive
same,Potency,WaGa,inactive
same,Potency,C33A,inactive
same,Potency,CASKI,inactive
same,Potency,Es-2,inactive
same,Potency,HeLa,inactive
same,Potency,Hek293T [5],inactive
same,Potency,JEG-3,inactive
CC1CCC(C(=O)N(c2cc(C#CC(C)(C)C)sc2C(=O)O)C2CCC(O)CC2)CC1 (centres undefined),max response,HEK293,-1.31%
same,outcome,HaCat [1],inactive
same,max response,KB-3-1,-8.44% and -2.14%
same,max response,NIH3T3 [2],-3.97%
same,outcome,NIH3T3 [2],inactive
same,outcome,HACAT [3],inactive
same,Potency,MCC-13,inactive
same,Potency,MKL-1,inactive
same,Potency,MKL-2,inactive
same,outcome,NIH3T3 [4],inactive
same,Potency,UISO,inactive
same,Potency,WaGa,inactive
same,Potency,C33A,inactive
same,Potency,Es-2,inactive
same,Potency,HeLa,inactive
same,Potency,Hek293T [5],inactive
CC(C)C(=O)Oc1ccc(CO)cc1[C@H](CCN(C(C)C)C(C)C)c1ccccc1,max response,HEK293,-22.5% and -1.3%
same,max response,HaCat [1],-23.8%
same,outcome,HaCat [1],inactive
same,max response,KB-3-1,-1.04% and 2.37%
same,max response,NIH3T3 [2],-3.14%
same,outcome,NIH3T3 [2],inactive
same,outcome,HACAT [3],inactive
same,Potency,MCC-13,inactive
same,Potency,MKL-1,inactive
same,Potency,MKL-2,inactive
same,outcome,NIH3T3 [4],inactive
same,Potency,UISO,inactive
same,Potency,WaGa,inactive
same,Potency,CAOV3,inactive
same,Potency,CASKI,inactive
same,Potency,Es-2,inactive
same,Potency,HeLa,inactive
same,Potency,Hek293T [5],inactive
same,Potency,JEG-3,inactive
Cc1ccc(Nc2cc(-c3cccc(N4C(=O)c5ccccc5C4=O)c3)ncn2)cc1NS(C)(=O)=O,max response,HEK293,-21.5%
same,outcome,HaCat [1],inactive
same,max response,KB-3-1,6.32%
same,outcome,KB-3-1,inactive
same,outcome,HACAT [3],inactive
same,Potency,MCC-13,inactive
same,Potency,MKL-1,inactive
same,Potency,MKL-2,inactive
same,outcome,NIH3T3 [4],inactive
same,Potency,UISO,inactive
same,Potency,WaGa,inactive
same,Potency,C33A,inactive
same,Potency,CAOV3,inactive
same,Potency,CASKI,inactive
same,Potency,Es-2,inactive
same,Potency,HeLa,inactive

# — PubChem BioAssay (NCATS)
